# Source: PubChem BioAssay (National Center for Advancing Translational Sciences (NCATS))
# The list is not random: actives were taken first. Their share in the collection is about 21%.
# VP16 counter: counter-screen for ROR gamma inhibitors: Gal4-VP16 reporter. AID 2546. 310,000 compounds, 3.5% hits. Drosophila S2 Gal4-VP16 UAS-luciferase, luminescence, 20 h. Potency, µM (titrated, usually from 53.6 µM), for the others: at the top dose activity, negative = inhibition, hits mostly inhibitors;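 note: Gal4-VP16 expression switched on by copper sulfate through the metallothionein promoter; potency is the fitted concentration of half-maximal effect; nearly all actives have a fitted effect of over 50% in size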
# RORg inh: blocks mouse ROR gamma transcriptional activity. P51450. Drosophila S2 Gal4-RORgamma UAS-luciferase reporter, 20 h. Potency, µM (titrated, usually from 53.6 µM), for inactives: at the top dose activity change, negative = inhibition, usual class: inhibitors. 310,000 compounds, 5.4% hits. AID 2551; note: potency is the fitted concentration of half-maximal effect; nearly all actives have a fitted effect of over 60% in size
# Target sequence (P51450 whole entry, looked up, the tested form may be a part): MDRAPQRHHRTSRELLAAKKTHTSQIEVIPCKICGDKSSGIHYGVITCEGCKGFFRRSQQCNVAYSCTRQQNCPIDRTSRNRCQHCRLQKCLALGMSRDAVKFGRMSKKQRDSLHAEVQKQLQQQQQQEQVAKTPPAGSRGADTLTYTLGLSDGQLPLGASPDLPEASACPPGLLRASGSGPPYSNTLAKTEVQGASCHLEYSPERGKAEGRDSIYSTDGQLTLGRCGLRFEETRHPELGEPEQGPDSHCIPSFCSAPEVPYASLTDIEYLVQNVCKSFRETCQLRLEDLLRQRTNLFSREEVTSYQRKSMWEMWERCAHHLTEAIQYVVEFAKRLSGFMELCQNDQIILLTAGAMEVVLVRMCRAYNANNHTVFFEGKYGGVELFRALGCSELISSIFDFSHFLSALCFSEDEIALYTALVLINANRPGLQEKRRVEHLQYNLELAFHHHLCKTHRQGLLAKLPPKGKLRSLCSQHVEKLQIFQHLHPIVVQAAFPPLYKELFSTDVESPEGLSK
#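 Drosophila Schneider cells stably carrying a metallothionein-driven Gal4 DBD–ROR gamma fusion and a UAS-Photinus luciferase reporter were exposed to compound for 1 hr, then induced with copper sulfate (700 uM final) for 20 hr at ambient temperature before luminescence reading.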
# ELG1 repair inh: ELG1-dependent DNA repair inhibition; 330,000 compounds, 2.3% hits; HEK293T ELG1-luciferase reporter, luminescence, 16 h; DNA damage induced by 5-fluorouridine; Potency, µM (doses to about 46.1 µM), for inactives: top-dose activity change, negative = inhibition, actives largely listed as inhibitors; note: potency is the fitted concentration of half-maximal effect; nearly all actives have a fitted effect of over 55% in size
#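 Reporter activity after DNA damage by 5-fluorouridine is monitored. Compound-treated cells incubate 16 hr at 37 °C, then ONE-Glo is added for 30 min before luminescence reading.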
# TDP1 cell CPT: growth inhibition of DT40 Tdp1-/-;hTDP1 cells with camptothecin (screen for TDP1 inhibitors); chicken DT40 Tdp1-/-;hTDP1 cells + 20 nM CPT, ATP luminescence, 48 h; Potency, µM (highest dose often 46.2 µM), for the others: top-dose activity change, negative = growth inhibition, most hits filed as inhibitors; 420,000 compounds, 12% hits; AID 686979; note: potency is the fitted concentration of half-maximal effect; nearly all actives have a fitted effect of over 55% in size
#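 Chicken DT40 Tdp1-/- cells stably complemented with human TDP1 were seeded at 400 cells/well in medium containing 20 nM camptothecin, exposed to pin-transferred compounds, and grown at 37 °C for at least 48 hr. Viability was read as ATP luminescence.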
# IL-1B inflam inh: inhibitors of inflammasome signaling (IL-1 beta secretion); THP-1 LPS/ATP IL-1B secretion, AlphaLISA, 16 h; active compounds read low; activity change, % at 57.5 µM; 360,000 compounds, 4.7% hits; in the data active = activity change below about -50%; inconclusive = mostly about -30% to -49%
#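 Secreted IL-1B measured by AlphaLISA bead assay after 16 h compound exposure of THP-1 cells; compounds (final up to 57.5 uM) added 1 h before LPS (250 ng/mL) and ATP (1.25 mM) stimulation; lower signal means less secretion.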
# TDP1 cell noCPT: qHTS for Inhibitors of human tyrosyl-DNA phosphodiesterase 1 (TDP1): qHTS in cells in absence of CPT; DT40 Tdp1-/- hTDP1 cells, no CPT, ATP luminescence, 48 h; Potency, µM (series often up to 46.2 µM), without a hit: at the highest dose activity change, negative = growth inhibition, usual class: inhibitors; 420,000 compounds, 15% hits; note: potency is the fitted concentration of half-maximal effect; nearly all actives have a fitted effect of over 55% in size
#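 Compound effects on proliferation are scored in DT40 Tdp1-/-;hTDP1 cells in the absence of CPT. ATP levels (CellTiter-Glo luminescence) are recorded after a ≥48 hr, 37 °C incubation.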
# * hit, by the source's call; ? = inconclusive; / = no result given; [ ] = another dose, or the depositor's remark. Unless noted, calls come from the whole dose curve; as a rule, active = well fitted curve in the direction sought with a large enough effect; inconclusive = small, poorly fitted or top-dose-only effect, or another doubt; inactive = no such curve, though single readings can be large; an effect the other way counts as inactive or inconclusive. % is set by controls: 0 for no effect and ±100 for the full control effect.
SMILES,VP16 counter,RORg inh,ELG1 repair inh,TDP1 cell CPT,IL-1B inflam inh,TDP1 cell noCPT
Nc1c(C(=O)NCCN2CCOCC2)c2nc3ccccc3nc2n1-c1cccc(F)c1,6.7%,-7.5%,?,?,-62.7*,?
COc1cccc(-c2cncnc2NCc2ccccc2OC)c1,-8.8%,-8.1%,/,?,/,?
CCc1cc2c(=O)n(Cc3ccco3)c(SCC(=O)NC3CCS(=O)(=O)C3)nc2s1 (stereo not drawn),?,39.8%,-0.9%,?,-7.9,-27.1%
CCN1CCN(c2cc(C)c3cc(NC(=O)CCC(=O)Nc4ccc(OC)c(OC)c4)ccc3n2)CC1,-1.8%,1.1%,-5.2%,-1.1%,-5.9,-23.0%
COCCCNC(=O)C[C@H]1C[C@H](C(=O)N(C(C)C)C(C)C)[C@@]2(C)c3[nH]c4cc(CCC(=O)N(C)C)ccc4c3CCN2C1=O,/,/,?,0.1%,31.4,1.1%
CCOc1ccccc1C(=O)NC(C(=O)NCc1ccccc1OC)C(C)C (stereo not drawn),-2.8%,15.8%,?,?,12.5,16.4µM*
CCN1C(=O)[C@H]2[C@@H](c3ccc(C)cc3)N[C@]3(CCCN(CCC(C)C)C3=O)[C@H]2C1=O,/,/,/,-7.1%,-5.3,-28.2%
O=C(OCC(=O)N1CCN(C(=O)c2ccco2)CC1)c1cc(F)c(F)cc1Cl,/,/,4.4%,-18.0%,-12.8,-19.8%
COc1ccc(C2C(=O)c3ccccc3C2=O)cc1OC,-5.8%,-17.2%,?,?,5.3,-9.1%
CC(C)CNC(=O)C1=CC(c2ccc3c(c2)OCO3)=NS(=O)(=O)N1C,/,/,/,-28.3%,/,-15.9%
CN(Cc1cccs1)C(=O)CNC(=O)c1ccco1,18.0%,20.4%,?,-2.1%,2.5,11.0%
Cc1ccn2c(Cc3ccccc3)c(-c3ccc(F)cc3)nc2c1,/,/,/,23.1µM*,-19.0,20.6µM*
CN(Cc1cn(Cc2cccc(C(F)(F)F)c2)nn1)C1CN(Cc2cn(Cc3cccc(C(F)(F)F)c3)nn2)S(=O)(=O)C1 (stereo not drawn),/,/,/,13µM*,?,13µM*
CC(=O)Nc1cc(-c2ccccc2)cn2c(-c3cccc(C(C)=O)c3)cnc12,/,/,/,14.6µM*,-2.7,10.3µM*
COc1cc(NC(C)CCc2ccccc2)cc(OC)c1OC (stereo not drawn),0.9%,-0.1%,-20.6%,13µM*,-7.5,10.3µM*
COc1ccc([C@H]2CC(=O)C=C(c3c(C)cc(C)cc3C)C2)cc1,/,/,-25.9%,?,31.4,?
CCOc1ccc(Oc2ccccc2NC(=O)C2=COCCO2)cc1,/,/,-16.0%,16.4µM*,-2.3,?
CCn1cc(CN2CCCC(C(=O)Nc3cccc(-c4cc5ccccc5[nH]4)c3)C2)cn1 (stereo not drawn),3.0%,-0.3%,4.4%,4.0%,-81.0*,?
COc1cccc(C(O)c2nc(/C=C/c3ccccc3)cs2)c1 (stereo not drawn),/,/,/,?,2.3,?
COc1ccc(NC(=O)N(C)C[C@@H]2OCc3cnnn3CCCC(=O)N([C@H](C)CO)C[C@@H]2C)cc1,/,/,/,-9.1%,-28.1,-2.8%
CC1CCCN(Cc2nc3c(c(=O)n(C)c(=O)n3C)n2CCCc2ccccc2)C1 (stereo not drawn),3.7%,-13.4%,?,20.6µM*,-2.5,18.4µM*
CSc1nnc(CNS(=O)(=O)c2ccc(F)cc2F)n1-c1ccccc1C,/,/,/,?,/,-12.8%
N#Cc1ccsc1NC(=O)CN1CCN(S(=O)(=O)c2ccccc2C(F)(F)F)CC1,-1.9%,2.3%,?,?,8.6,?
CC1(C(=O)NCCCNc2ncc(C(F)(F)F)cc2Cl)C=CC2(CCCCC2)N1C(=O)c1ccccc1 (stereo not drawn),-18.9%,1.8%,/,/,/,/
CN(CC(=O)N1CCN(Cc2ccccc2)CC1)C(=O)Cc1ccc(Cl)c(Cl)c1,/,/,?,?,-12.9,14.6µM*
SMILES,VP16 counter,RORg inh,ELG1 repair inh,TDP1 cell CPT,IL-1B inflam inh,TDP1 cell noCPT
CC(C)(C)OC(=O)N1Cc2cc3ccccc3nc2C1,/,/,/,?,16.6,?
CSc1ncnc2c1ncn2CCCNCc1ccc2c(c1)OCO2,/,/,/,3.1%,11.9,-16.0%
COc1ccc(/C=C2\COc3ccccc3C2=O)c(OC)c1,23.6%,18.6%,?,20.6µM*,2.2,?
C[C@H](NC(=O)CNC(=O)[C@@H](NC(=O)[C@H](Cc1ccccc1)NC(=O)CNC(=O)CNC(=O)[C@@H](N)Cc1ccccc1)[C@@H](C)O)C(=O)N[C@@H](CCCN=C(N)N)C(=O)N[C@@H](CCCCN)C(=O)N[C@@H](CO)C(=O)N[C@@H](C)C(=O)N[C@@H](CCCN=C(N)N)C(=O)N[C@H](CN)CCCCN,/,/,/,-4.2%[4.12 µM],/,-1.4%[4.12 µM]
O=C(c1cc(C(=O)NCCc2ccccc2)c(=O)n(CCc2ccccc2)c1)c1cc(Cl)ccc1O,14.1µM*,?,23.1µM*,?,0.0,14.6µM*
NC(=O)C1CCN(c2nc(-c3ccccc3)nc3ccccc23)CC1,-3.9%,3.1%,?,-20.3%,-54.3*,-21.4%
Cc1ccc(NC(=O)c2sc3ncnc(N4CCN(c5ccccn5)CC4)c3c2C)c(C)c1,25.3%,4.1%,?,?,?,18.4µM*
CCN1CCN(CCNC(=O)CCCCCn2c(=O)[nH]c3cc(C(=O)OC)ccc3c2=O)CC1,2.7%,2.1%,-2.7%,4.8%,10.7,-0.9%
Cc1ccccc1-c1nc2c(c(SCc3cccc(Cl)c3)n1)Cc1c(CO)cnc(C)c1O2,/,/,/,?,/,1.5%
COc1ccccc1NS(=O)(=O)c1cc(N/C(=N/S(=O)(=O)c2ccccc2)c2ccc(F)cc2)ccc1Cl,/,/,/,/,?,20.6µM*
COc1ccc(/C=N/n2c(COc3ccccc3)n[nH]c2=S)cc1OC,-2.5%,5.01µM*,4.9%,-4.1%,33.6,-5.4%
Cc1ccccc1OCCn1cc(/C=C(\C#N)C(=O)NCc2ccco2)c2ccccc21,-15.3%,6.3%,7.1%,2.9%,26.3,-25.8%
CN(Cc1ccco1)c1ccnc(-c2ccoc2)n1,-15.9%,-12.5%,/,3.8%,/,-0.3%
